Assay outcomes deposited in PubChem by National Center for Advancing Translational Sciences (NCATS).
Only some compounds are listed: those with a hit (about 10% of all), similar ones and a draw of the others.
ALDH1A1 block – qHTS Assay for Inhibitors of Aldehyde Dehydrogenase 1 (ALDH1A1); Purified ALDH1A1, NADH fluorescence, propionaldehyde substrate; Potency, µM (highest dose often 75.3 µM), inactives show top-dose activity, negative = inhibition, usual class: inhibitors; 220,000 compounds, 7.3% hits; AID 1030, 2008;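 also: potency is read from the fitted curve at half-maximal effect; plate controls were no enzyme wells and a reference inhibitor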
Target sequence (P00352 whole entry, looked up): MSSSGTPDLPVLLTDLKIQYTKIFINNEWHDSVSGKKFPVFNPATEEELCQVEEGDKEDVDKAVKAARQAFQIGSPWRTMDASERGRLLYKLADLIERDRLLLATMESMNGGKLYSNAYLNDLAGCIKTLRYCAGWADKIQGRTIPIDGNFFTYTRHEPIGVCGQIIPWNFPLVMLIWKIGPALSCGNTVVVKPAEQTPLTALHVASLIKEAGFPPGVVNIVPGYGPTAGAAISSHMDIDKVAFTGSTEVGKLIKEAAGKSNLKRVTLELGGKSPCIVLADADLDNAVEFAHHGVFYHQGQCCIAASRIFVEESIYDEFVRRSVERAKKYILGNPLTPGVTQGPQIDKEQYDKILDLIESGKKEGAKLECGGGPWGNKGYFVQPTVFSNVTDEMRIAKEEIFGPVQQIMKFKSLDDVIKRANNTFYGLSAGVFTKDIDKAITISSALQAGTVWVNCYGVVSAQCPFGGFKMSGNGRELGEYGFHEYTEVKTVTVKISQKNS
Lamin A splicing – qHTS Assay for Modulators of Lamin A Splicing | 200,000 compounds, 0.01% hits | Potency, µM (top dose mostly 46.1 µM), without a hit: at the highest dose ratio change, negative = inhibition, usual class: inhibitors | HeLa LMNA splicing GFP/RFP minigene ratio, 48 h; active = well fitted inhibition curve with a large enough effect in the signal ratio, with a control signal flat, not every such curve was filed as active; inconclusive = small, poorly fitted or top-dose-only effect, or effect the other way, or a change in a side signal; the % refers to the signal ratio; also: potency is read from the fitted curve at half-maximal effect
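S3 HeLa cells stably expressing lamin A-EGFP splicing minigene plus DsRed2, 600 cells/well, 48 h compound exposure at 37C. Laser-scanning cytometry; analysed as GFP (500-530 nm)/RFP (575-640 nm) total intensity ratio; 0.5% DMSO vehicle.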
KinaseGlo FLuc – Counterscreen for Luciferase (Kinase-Glo TM) Inhibition. Potency, µM (titrated, usually from 38.3 µM), without a hit: at the top dose activity change, negative = inhibition, most hits filed as inhibitors. Luciferin 4-monooxygenase (Photuris pensylvanica), Q27757. 200,000 compounds, 0.28% hits. Kinase-Glo luciferase, ATP luminescence, 8 min. AID 1379, 2008; active = well fitted inhibition curve with a large enough effect; inconclusive = small, poorly fitted or top-dose-only effect; also: potency is read from the fitted curve at half-maximal effect; nearly all actives have a fitted effect of over 60% in size
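Substrate mix (final 50 mM imidazole pH 7.2, 50 mM KCl, 7 mM MgCl2, 10 uM ATP, 0.01% Tween 20, 0.05% BSA) plus pin-tool compound, then Kinase-Glo detection mix; 8 min ambient, luminescence read.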
IMPase inh – qHTS Assay for Identifying the Cell-Membrane Permeable IMPase Inhibitors. inhibition (IP1 accumulation), % at 46.1 µM. 120,000 tested, under 10 active. CHO-M1 cells, IP1 accumulation, HTRF TR-FRET ratio. AID 901, 2007; active = well fitted curve in the direction sought with a large enough effect in the signal ratio, not every such curve was filed as active; inconclusive = small, poorly fitted or top-dose-only effect, or a change in a side signal; inactive = no such curve, though single readings can be large or run the other way; the % refers to the signal ratio;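 also: cells stimulated with carbachol in lithium chloride buffer; plate controls were DMSO basal wells for no effect and reference inhibitor wells for full effect; higher means more IMPase inhibition seen as more IP1 and lower FRET ratio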
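The IP-One HTRF competitive assay in carbachol-stimulated CHO-M1 cells quantifies cellular IP1. Compounds spanned up to 46 uM final, and activity is expressed as AC50 from concentration-response fits of the ratio and donor data.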
PNC assembly inh – High Content Assay for Compounds that inhibit the Assembly of the Perinucleolar Compartment | PC3M PTB-GFP, PNC prevalence imaging, 16 h; hits give low values | activity change (PNC), negative = inhibition, % at 10 µM | 140,000 compounds, 3.1% hits | AID 2417, 2010;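 active = readout at or below -70, meaning at least 70% loss of cells showing the perinucleolar compartment, a nuclear body marking cancer cells; inconclusive = readout between -30 and a set limit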;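 also: plate controls were DMSO wells for no effect and camptothecin positive control wells for full effect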
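Read-out is percentage of cells bearing a perinucleolar compartment, from automated 20x imaging of fixed, Hoechst-stained PC3M PTB-GFP cells. Cells were seeded 4 h, then exposed 16 h to compound (23 nl of library stock) in duplicate plates.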
HPGD block – qHTS Assay for Inhibitors of HPGD (15-Hydroxyprostaglandin Dehydrogenase) | 15-hydroxyprostaglandin dehydrogenase [NAD(+)] (Homo sapiens), P15428 | purified HPGD, NADH fluorescence kinetic, PGE2 substrate | Potency, µM, without a hit: at the highest dose activity change, negative = inhibition, most hits filed as inhibitors | 150,000 compounds, 4.3% hits | AID 894, 2007; also: potency is read from the fitted curve at half-maximal effect
Target sequence (P15428 whole entry, looked up): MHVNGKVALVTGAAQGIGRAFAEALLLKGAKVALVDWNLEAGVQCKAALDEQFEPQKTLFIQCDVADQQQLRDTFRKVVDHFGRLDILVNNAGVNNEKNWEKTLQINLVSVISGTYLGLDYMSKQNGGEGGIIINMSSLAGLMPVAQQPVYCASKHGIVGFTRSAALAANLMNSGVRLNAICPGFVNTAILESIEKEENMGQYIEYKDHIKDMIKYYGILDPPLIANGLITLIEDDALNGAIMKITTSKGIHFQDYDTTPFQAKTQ
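NADH formation kinetics: reaction with 30 uM PGE2 and 1 mM NAD+ (final), 20 nM enzyme, Tris-HCl pH 8 with Tween 20, after 15 min compound preincubation at room temperature. Fluorescence change, last versus first of five reads.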
* marks the source's active call; other numbers are inactive results; ? = inconclusive; · = no result given; [ ] = dose if it differs, or a comment. Unless noted, calls follow the shape of the dose curve; as a rule, active = well fitted inhibition curve with a large enough effect (not every such curve was filed as active); inconclusive = small, poorly fitted or top-dose-only effect, or another doubt; inactive = no such curve, though single readings can be large or run the other way. Unless noted, % is scaled to controls: 0 for no effect and ±100 for the full control effect.

SMILES	ALDH1A1 block	Lamin A splicing	KinaseGlo FLuc	IMPase inh	PNC assembly inh	HPGD block
CC(=O)c1ccccc1Oc1nc(CN2CCOCC2)nc2scc(-c3cccs3)c12	22.4µM*	20.9%	-1.7%	4.7	4.3	-4.5%
COc1ccccc1NS(=O)(=O)c1cc(NC(=O)/C=C/c2cccs2)ccc1N1CCOCC1	?	?	1.1%	·	-22.6	?
Cc1ccc(-c2n[nH]c(=S)n2/N=C/c2ccncc2)cc1	5.4%	·	-1.6%	·	·	·
O=P(O)(O)CP(=O)(O)O	4.4%	11.6%	-4.2%	-1.5	-100.0*	-6.3%
CC(=O)N1CC=CC1(CC(C)C)C(=O)NCCc1c[nH]c2ccccc12 (stereo not given)	13.9%	-1.1%	0.7%	·	-88.2*	-6.3%
CN(C)c1ccc(C(=O)C(O)c2ccc(C(C)(C)C)cc2)cc1 (stereo not given)	?	-2.2%	4.2%	-3.9	6.7	-14.5%
Cc1ccc(NC(=S)Nc2cccc3cnccc23)c(C)c1	17.8µM*	?	-1.2%	·	·	·
COc1ccc(-c2cc3c(=O)n(CC(=O)NC4CCN(Cc5ccccc5)CC4)ncn3n2)cc1	6.0%	13.2%	-0.3%	2.3	-90.5*	-12.2%
CCOC(=O)C1=C(O)/C(=C\c2cccs2)N=C1C	-2.6%	-1.9%	-1.8%	12.7	5.5	-8.6%
O=c1[nH]c2ccc(Cl)cc2c(-c2ccccc2)c1SC(=S)N1CCCCC1	25.1µM*	6.5%	-0.8%	2.9	45.6	?
Cc1ccc(C)c(NC(=S)NCc2ccc3[nH]c4c(c3c2)CCCC4)c1	-13.8%	?	-1.1%	·	-15.9	-21.4%
O=C(CSc1ccc(-c2ccc(F)cc2)nn1)N1CCCCC1	-11.8%	7.3%	4.1%	-7.2	-7.2	15.8µM*
C/C(Cn1cnc([N+](=O)[O-])n1)=N\NC(=O)c1ccc(Br)cc1	14.1µM*	2.1%	1.5%	·	4.8	-12.3%
COc1cccc(CNC(=O)CN2C(=O)N(c3cccc(Cl)c3)S(=O)(=O)c3ccccc32)c1OC	·	4.9%[46 µM]	·	·	·	·
CC1CCN(C(=O)CSc2ccc(-c3ccc(F)cc3)nn2)CC1	-1.7%	?	-5.3%	-11.1	-1.5	10µM*
Cc1ccccc1-n1c(=O)c2ccccc2n2cnnc12	4.7%	-11.4%	-5.5%	-2.9	?	2.4%
COc1ccc(NC(=O)c2cnc(SCC(=O)Nc3nc4ccc(C)cc4s3)n(C)c2=O)cc1	·	11.7%[46 µM]	·	·	·	·
CCOCCc1nn2c(=O)cc(COC(=O)C3CCCCC3)nc2s1	·	-8.1%[46 µM]	·	·	·	·
Cn1c(=O)c2c(nc(NN=C3CCCCC3)n2C)n(C)c1=O	?	·	11.2µM*	·	·	·
CN(C)c1ccc(/C=N/n2c(COc3ccccc3)n[nH]c2=S)cc1	25.1µM*	-12.1%	1.1%	·	-1.2	12.6µM*
COc1ccc(-n2nnnc2SCC(=O)N2CCN(C(=O)c3ccco3)CC2)cc1OC	31.6µM*	·	-1.1%	·	·	·
CCOc1ccc(-c2c(=O)n(OCc3ccc([N+](=O)[O-])cc3)c3ccccc3[n+]2[O-])cc1	20µM*	?	-3.4%	-1.4	42.1	-18.5%
CCOc1ccc(/C=C(\C#N)c2nc(-c3cc4ccccc4oc3=O)cs2)c(OCC)c1	·	·	·	-2.2	·	·
COc1ccc(OC)c(-n2c(=O)c3ccccc3c3ccccc3c2=O)c1	-7.6%	?	2.4%	-1.4	96.7	-5.8%
Cn1c(=O)c2sccc2n2c(CCCC(=O)NCc3ccc4c(c3)OCO4)nnc12	-7.1%	5.7%	0.3%	7.5	-100.0*	-27.7%
SMILES	ALDH1A1 block	Lamin A splicing	KinaseGlo FLuc	IMPase inh	PNC assembly inh	HPGD block
O=C(Nc1ccc(S(=O)(=O)Nc2nccs2)cc1)C1CC(=O)N(c2ccccc2)C1 (stereo not given)	?	10.6%[46 µM]	4.2%	·	·	·
Nc1c(C(=O)NCc2cccnc2)sc(=S)n1-c1ccccc1	8.91µM*	-11.2%	-0.9%	4.1	-13.1	14.1µM*
Cc1ccnc(SCc2cc(=O)c(OC(=O)c3ccc(Br)o3)co2)n1	0.7%	-3.8%	3.1%	-9.8	-82.6*	2.9%
O=C(COC(=O)CNC(=O)C12CC3CC(CC(C3)C1)C2)NC1CCS(=O)(=O)C1 (stereo not given)	1.7%	4.0%	12.2%	·	?	-4.1%
Cc1ccc(NN2C(=O)C=C(c3ccccc3)C2=O)cc1	15.8µM*	?	-3.5%	·	·	·
C/C=C(\C)CN1CCN(c2cc(C)ccc2C)CC1	15.8µM*	5.0%	-6.9%	1.3	-28.9	-15.5%
COCCCN=C1NN=C(c2cc(C)n(-c3ccccc3F)c2C)CS1	25.1µM*	·	-2.8%	·	·	·
CN(C)c1ccc(-c2cncnc2-n2ccnc2)cc1	?	10.5%	·	·	·	·
COc1ccccc1/C=C/C=N/N1CCN(c2ccccn2)CC1	?	1.7%[0.0737 µM]	-1.2%	7.6	28.7	-4.4%
COCCNC(=O)c1ccc(Cc2nc3ccccc3[nH]2)cc1	15.0%	·	-2.6%	·	·	-10.5%
COc1ccc(-n2c(=O)cnc3cnc(OC)nc32)cc1	22.4µM*	-3.0%	·	·	·	·
CC(=O)Nc1ccc(C(=O)Nc2cc(C(F)(F)F)ccc2-n2cnc3ccccc32)cc1	?	?	3.1%	·	18.0	14.1µM*
O=C(c1ccncc1)N1CCC[C@@]2(CCN(c3cccc(-c4ccccc4)c3)C2)C1	?	·	1.4%	·	·	-12.7%
COc1ccccc1/C=C\C=N\n1c(C2CCCCC2)n[nH]c1=S	?	-2.1%[0.0737 µM]	1.7%	5.3	7.4	14.1µM*
Cc1cccc(-n2c(-c3csc(C(C)C)c3)n[nH]c2=S)c1	15.8µM*	-8.1%	-1.4%	1.8	15.8	?
O=C(C(Cc1ccccc1)n1cccc1)N1CCN(Cc2ccccc2)CC1 (stereo not given)	?	-8.8%	2.7%	8.4	13.2	-1.3%
S=c1[nH]nc(-c2ccco2)n1/N=C/c1ccc(Cl)cc1	22.4µM*	?	1.2%	-1.0	?	3.55µM*
COc1ccc(OCC(=O)N/N=C(\C)CC(=O)Nc2ccc(OC)cc2[N+](=O)[O-])cc1	20µM*	?	2.4%	·	·	·
COC(=O)C1Cc2c([nH]c3ccccc23)C(C)N1 (stereo not given)	1.3%	-9.5%	-0.4%	2.5	-91.2*	-5.9%
O=C(CO/N=C/c1ccccc1O)N1CCc2ccccc21	10µM*	-3.5%	0.6%	·	-20.3	-7.8%
CCOC(=O)C1CCCN(C(=O)c2ccc(C)cc2O)C1 (stereo not given)	?	8.6%	-2.9%	5.2	-21.6	14.1µM*
